Measured values as given in PubChem BioAssay AID1159580 (chemical genetic matrix, 2015).
Among all 5,500 compounds or so, about 2,000 (36%) were called active. Not shown: some 18% with an inconclusive outcome. This is one part of the list. Unmarked numbers belong to inactive results. Rule as the data show it: active = normalized growth mostly below about 0.91 (no sharp cut-off); inconclusive = no clear call, values can overlap the other calls; inactive = mostly above about 0.92.

Test: chemical genetic growth profiling, strain panel (AID 1159580);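 also: tested at 20 µM; growth read once vehicle control cultures reached saturation at 30 °C; 1 = growth at the plate median or of vehicle wells; lower values mean less growth of the strain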
Settings: S. cerevisiae deletion strains, growth OD

With `Cc1nc(-c2ccccn2)[nH]c(=O)c1Cc1c(Cl)cccc1Cl` the normalized growth (locus YAR019C, strain CDC15, hits give low values) was 0.967, the normalized growth (locus YBL105C, strain PKC1, hits give low values) was 0.962 and the normalized growth (locus YBR135W, strain CKS1, hits give low values) was 0.956. For the same molecule, the normalized growth (locus YBR136W, strain MEC1, hits give low values) was 0.954, the normalized growth (locus YBR160W, strain CDC28, hits give low values) was 0.963 and the normalized growth (locus YDL017W, strain CDC7, hits give low values) was 0.961. For the same molecule, the normalized growth (locus YDL028C, strain MPS1, hits give low values) was 0.95, the normalized growth (locus YDL101C, strain DUN1, hits give low values) was 0.965 and the normalized growth (locus YDL108W, strain KIN28, hits give low values) was 0.954. The normalized growth (locus YDL132W, strain cdc53, hits give low values) was 0.941, the normalized growth (locus YDL214C, strain PRR2, hits give low values) was 0.861 and the normalized growth (locus YDR052C, strain DBF4, hits give low values) was 0.96. The normalized growth (locus YDR054C, strain cdc34, hits give low values) was 0.928, the normalized growth (locus YDR226W, strain ADK1, hits give low values) was 0.959 and the normalized growth (locus YDR477W, strain SNF1, hits give low values) was 0.871. The normalized growth (locus YER123W, strain YCK3, hits give low values) was 0.726, the normalized growth (locus YER133W, strain GLC7, hits give low values) was 0.872 and the normalized growth (locus YFL009W, strain cdc4, hits give low values) was 0.965. For the same molecule, the normalized growth (locus YFL029C, strain CAK1, hits give low values) was 0.957, the normalized growth (locus YFR003C, strain YPI1, hits give low values) was 0.959 and the normalized growth (locus YFR019W, strain FAB1, hits give low values) was 0.906. The normalized growth (locus YFR028C, strain CDC14, hits give low values) was 0.972, the normalized growth (locus YGR040W, strain KSS1, hits give low values) was 0.859 and the normalized growth (locus YGR052W, strain FMP48, hits give low values) was 0.871. For the same molecule, the normalized growth (locus YGR092W, strain DBF2, hits give low values) was 0.762, the normalized growth (locus YHR030C, strain SLT2, hits give low values) was 0.985 and the normalized growth (locus YHR079C, strain IRE1, hits give low values) was 0.842. It also gave a normalized growth (locus YHR082C, strain KSP1, hits give low values) of 0.893, a normalized growth (locus YHR205W, strain SCH9, hits give low values) of 0.939 and a normalized growth (locus YIL147C, strain SLN1, hits give low values) of 0.946. For the same molecule, the normalized growth (locus YJL095W, strain BCK1, hits give low values) was 0.892, the normalized growth (locus YJL128C, strain PBS2, hits give low values) was 0.928 and the normalized growth (locus YJL157C, strain FAR1, hits give low values) was 0.823. For the same molecule, the normalized growth (locus YJR016C, strain ILV3, hits give low values) was 0.952, the normalized growth (locus YJR066W, strain TOR1 (second series), hits give low values) was 0.769 and the normalized growth (locus YJR066W, strain TOR1, hits give low values) was 0.864. For the same molecule, the normalized growth (locus YKL048C, strain ELM1, hits give low values) was 0.941, the normalized growth (locus YKL067W, strain YNK1, hits give low values) was 0.881 and the normalized growth (locus YKL101W, strain HSL1, hits give low values) was 0.853. For the same molecule, the normalized growth (locus YKL193C, strain SDS22, hits give low values) was 0.951, the normalized growth (locus YKL203C, strain TOR2, hits give low values) was 0.899 and the normalized growth (locus YLR113W, strain HOG1, hits give low values) was 0.837 (active). It also gave a normalized growth (locus YLR133W, strain CKI1, hits give low values) of 0.889, a normalized growth (locus YLR403W, strain SFP1, hits give low values) of 0.858 and a normalized growth (locus YML070W, strain DAK1, hits give low values) of 0.84. The normalized growth (locus YMR001C, strain CDC5, hits give low values) was 0.956, the normalized growth (locus YMR205C, strain PFK2 (second series), hits give low values) was 0.876 and the normalized growth (locus YMR277W, strain FCP1, hits give low values) was 0.952. The normalized growth (locus YNL006W, strain LST8, hits give low values) was 0.952, the normalized growth (locus YNL020C, strain ARK1, hits give low values) was 0.845 and the normalized growth (locus YNL161W, strain CBK1, hits give low values) was 0.958. It also gave a normalized growth (locus YNL183C, strain NPR1, hits give low values) of 0.9, a normalized growth (locus YNL207W, strain RIO2, hits give low values) of 0.951 and a normalized growth (locus YNL222W, strain SSU72, hits give low values) of 0.956. It also gave a normalized growth (locus YNL307C, strain MCK1 (second series), hits give low values) of 0.843, a normalized growth (locus YOL078W, strain AVO1, hits give low values) of 0.964 and a normalized growth (locus YOL136C, strain PFK27, hits give low values) of 0.866. It also gave a normalized growth (locus YOR061W, strain CKA2, hits give low values) of 0.827, a normalized growth (locus YOR119C, strain RIO1, hits give low values) of 0.887 and a normalized growth (locus YOR231W, strain MKK1, hits give low values) of 0.86. For the same molecule, the normalized growth (locus YOR329C, strain SCD5, hits give low values) was 0.958, the normalized growth (locus YPL031C, strain PHO85, hits give low values) was 0.869 and the normalized growth (locus YPL153C, strain RAD53, hits give low values) was 0.805. It also gave a normalized growth (locus YPL204W, strain HRR25, hits give low values) of 0.84, a normalized growth (locus YPL209C, strain IPL1, hits give low values) of 0.956 and a normalized growth (locus YPL256C, strain CLN2, hits give low values) of 0.94. The normalized growth (locus YPR025C, strain CCL1, hits give low values) was 0.964, the normalized growth (locus YPR106W, strain ISR1, hits give low values) was 0.985 and the normalized growth (locus YPR111W, strain DBF20, hits give low values) was 0.973. For the same molecule, the normalized growth (strain NNK1, hits give low values) was 0.96 and the normalized growth (strain TSCII, hits give low values) was 0.949.
